MazF activator = activators of E. coli MazEF toxin-antitoxin RNase, primary screen, biochemical, fluorescence, uHTS; Endoribonuclease toxin MazF (Escherichia coli (strain K12)), P0AE70; FAM/BHQ RNA-DNA oligo cleavage fluorescence, 5 h; activation, % at 20 µM; hit rate 0.32% among 350,000; in the data active = activation above about 50%
BoNT-A LC inh2 = BoNT/A light chain protease inhibitors, primary screen, biochemical, flow cytometry, MLPCN library | hit rate 0.17% among 360,000 | Botulinum neurotoxin type A light chain protease (Clostridium botulinum A str. ATCC 3502) | AID 588499, 2011 | multiplex microsphere protease substrate cleavage | inhibition, % at 10 µM
BoNT-F LC inh = BoNT/F light chain protease inhibitors, primary screen, biochemical, flow cytometry, MLPCN library | Botulinum neurotoxin type F light chain protease (Clostridium botulinum) | Multiplex microsphere protease cleavage assay | inhibition, % at 10 µM | hit rate 0.22% among 360,000; in the data active = inhibition above about 35%, passing the limit was not always enough; inconclusive = no clear call, values can overlap the other calls
Bead autofluor = counter-screen for toxin protease inhibitors: compound fluorescence; compound autofluorescence counterscreen, microsphere flow cytometry; active compounds read high; fluorescence intensity (test concentration not listed); hit rate 3.1% among 360,000; AID 624483; in the data active = fluorescence intensity above about 16000; inconclusive = no clear call, values can overlap the other calls
Anthrax LF prot = Bacillus anthracis LF protease inhibitors, primary screen, biochemical, multiplex microsphere, MLPCN library; multiplex microsphere protease cleavage assay; inhibition, % at 10 µM; AID 588501, 2011; Lethal factor (Bacillus anthracis), P15917; hit rate 0.12% among 360,000
Large screens that a line does not name were inactive. The list is not random: actives were taken first. Their share in the collection is about 3.6%. Cut-off read from the data, not from the text of the source, unless noted: active = inhibition above about 30%; inconclusive = no clear call, values can overlap the other calls; inactive = below that.

COc1ccc(-n2nc(C(=O)NCC(=O)Nc3cc(OC)c(OC)c(OC)c3)c3ccccc3c2=O)cc1OC	none
NS(=O)(=O)c1ccc(CNC(=O)/C=C/c2ccc(Cl)c(Cl)c2)cc1	none
Cc1ccccc1S(=O)(=O)Cc1ccc(C(=O)NCCCN2CCN(C)CC2)o1	Bead autofluor 22715
CC(=O)Nc1ccc(S(=O)(=O)NC2(C(F)(F)F)NC(=O)N(C3CCCC3)C2=O)cc1 (stereo not given)	Bead autofluor 22547
CCCC(=O)Nc1c2c(nn1-c1ccc(F)cc1)CS(=O)(=O)C2	none
COc1ccc(/C=N/NC(=O)c2cc(C34CC5CC(CC(C5)C3)C4)[nH]n2)cc1OC	BoNT-F LC inh 39.6
Cc1cc(Cl)c(S(=O)(=O)NCc2cccnc2)cc1OCC(=O)NC1CCCCC1	none
Cn1nc(CC(=O)NC2CCCCC2)c2ccccc2c1=O	Bead autofluor 23933
Cc1ccc(-n2nc3c(c2NC(=O)c2ccc(S(=O)(=O)N4CCOCC4)cc2)CSC3)c(C)c1	none
COc1ccccc1N1CCN(C(=O)C(C)N(c2ccccc2)S(C)(=O)=O)CC1 (stereo not given)	BoNT-A LC inh2 inconclusive, Bead autofluor 21669
O=C(O)CC1CCC1CC(=O)O (stereo not given)	none
Cc1sc(NC(=O)CSc2n[nH]c(N)n2)c(C#N)c1C	MazF activator 53
COc1ccc(CCNC(=O)Cn2nnc(C(=O)Nc3cccc(C)c3C)c2N)cc1OC	none
Cc1cc2cc(C(c3nnnn3Cc3ccco3)N3CCc4ccccc4C3)c(=O)[nH]c2cc1C (stereo not given)	none
CN1/C(=C/c2cccc[n+]2CCO)Sc2ccccc21	none
COC(=O)COc1ccc(S(=O)(=O)Nc2ccccc2SC)cc1	BoNT-A LC inh2 inconclusive, Bead autofluor 23132
CCOc1ccc(-n2c(=O)c3sccc3n(CC(=O)NCc3ccco3)c2=O)cc1	Bead autofluor 19457
Cc1c(-c2ccccc2)nc(N)c(C#N)c1-c1ccco1	Bead autofluor 20557
O=C(c1ccc(Br)c(S(=O)(=O)N2CCCCC2)c1)N1CCCCC1	none
O=C1CCc2cc(S(=O)(=O)Nc3ccccc3F)cc3c2N1CCC3	none (no result: BoNT-A LC inh2, BoNT-F LC inh, Bead autofluor, Anthrax LF prot)
Cn1cc(Br)c(C(=O)NC2CCCCCC2)n1	none
Cc1ccccc1-c1noc(CNC(=O)c2ccco2)n1	none
Nc1c(S(=O)(=O)c2cccs2)c2nc3ccccc3nc2n1Cc1ccccc1	Bead autofluor 16336
CCn1c(SCC(=O)c2c[nH]c3ccccc23)nnc1-c1cccs1	none (no result: BoNT-A LC inh2, BoNT-F LC inh, Bead autofluor, Anthrax LF prot)
O=C(O)c1ccc2c(c1)C(=O)N(C(Cc1ccc(O)cc1)C(=O)O)C2=O (stereo not given)	Bead autofluor 21507
O=C(CSc1nnc2c(n1)[nH]c1ccccc12)Nc1ccc2c(c1)OCO2	BoNT-A LC inh2 inconclusive, Bead autofluor 21923
N#CC(C#N)=C1C=C2C=C(N3CCOCC3)CCC2CC1 (stereo not given)	Bead autofluor 26074
COc1ccccc1S(=O)(=O)Cc1ccc(C(=O)NCCN2CCCC2)o1	Bead autofluor 22371
Cc1ccc(CS(=O)(=O)Cc2ccc(C(=O)N3CCC4(CC3)OCCO4)o2)cc1	none
CCOc1cc(NC(=O)c2ccccn2)c(OCC)cc1NC(=O)c1ccccc1	none
Oc1c(Br)cc(Br)cc1C=Nc1cccc2ncccc12	none (no result: BoNT-A LC inh2, BoNT-F LC inh, Bead autofluor, Anthrax LF prot)
N=c1n(CC(=O)c2ccc([N+](=O)[O-])cc2)c2ccccc2n1Cc1ccc(Cl)cc1	MazF activator 178
COc1ccc2[nH]c(=O)c(C(c3nnnn3C3CCCCC3)N3CCN(C)CC3)cc2c1 (stereo not given)	none
CSc1nnc(-c2ccc(S(=O)(=O)N3CCOCC3)cc2)n1CC1CCCO1 (stereo not given)	Bead autofluor 17507
Cc1cccc(CN(C)C)c1OC(=O)N(C)C	BoNT-A LC inh2 inconclusive, Bead autofluor 20578
Cc1ccc(Nc2nnc(SCC(=O)Nc3ccc(S(=O)(=O)N4CCOCC4)cc3)s2)cc1	Bead autofluor 22187
O=C(c1ccncc1)N(Cc1cc2ccccc2[nH]c1=O)C1CCCCC1	Bead autofluor 20954
Cc1csc(NC(=O)C2CCCN2C(=O)Oc2ccccc2)n1 (stereo not given)	Bead autofluor 22986
Cc1cc(=O)oc2cc(Oc3ccc([N+](=O)[O-])cc3[N+](=O)[O-])ccc12	none
CCn1c(NC)cc(=O)n(C)c1=O	none
Cc1cc(C(=O)Nc2ccccc2C(F)(F)F)no1	BoNT-A LC inh2 inconclusive, Bead autofluor 24116
CC(=O)Nc1ccc(S(=O)(=O)N2CCC(C(=O)N[C@@H](C)C(=O)NC3CCCC3)CC2)cc1	none
COc1ccc(Cl)cc1C(=O)NNC(=O)c1ccc(F)c(S(=O)(=O)N2CCOCC2)c1	none
C=CCn1c(SCC(=O)Nc2ccccc2CC)nnc1-c1ccncc1	Bead autofluor 23141
COc1ccc(C(CNC(=O)c2ccc(C)c(S(=O)(=O)N3CCCCC3)c2)N(C)C)cc1OC (stereo not given)	none
CCCCn1c(O)c(N=Nc2ccccc2O)c2ccccc21	MazF activator 101
Cc1nc(SCC(=O)NCCc2ccccc2)c2oc3ccccc3c2n1	Bead autofluor 16266
CCN(CCn1cccn1)C(=O)c1cc(COc2cc(C)ccc2C)on1	none
CC(C)(C)C(=O)Nc1nnc(CSCc2ccccc2F)s1	Bead autofluor 19760
CCC(=Nc1ccc(OC)cc1OC)c1c(O)n(C2CCCCC2)c(=O)[nH]c1=O	Bead autofluor 22084
COc1ccc(C2C(C(N)=O)=C(C)Nc3nc(CCCO)nn32)cc1OC (stereo not given)	BoNT-F LC inh inconclusive
CC1=C(C(=O)OC(C)C)C(c2cccs2)NC(=S)N1 (stereo not given)	none
O=C(O)Cn1nncc1-c1ccc(C(F)(F)F)cc1	none (no result: MazF activator)
COC(=O)C1=C(Nc2ccc(C)cc2)C=C(C)C(C(=O)OC)C1c1ccc(OC)cc1 (stereo not given)	none
C=CCn1c(O)c(C(CC)=NCCN2CCOCC2)c(=O)[nH]c1=O	Bead autofluor 19747
Cn1c(C(C(=O)NCC2CCCO2)N(C(=O)Cn2nnc3ccccc32)C2CCCCC2)nc2ccccc21 (stereo not given)	Bead autofluor 21506
Cn1nc(-c2ccccc2)c(CSc2ccccc2Cl)c1Cl	none
Cc1ccc2nc(C(F)OC(F)(F)F)[nH]c2c1 (stereo not given)	Bead autofluor 17272
Cc1ccccc1OCCC(=O)OCC(=O)c1c(N)n(CC(C)C)c(=O)n(C)c1=O	none
Cc1cc(-c2ccccc2)nc(N2CCC(C(=O)NC(C)C)CC2)n1	Bead autofluor 16521
COCCNC(=O)c1ccccc1NC(=O)COc1ccccc1	Bead autofluor 20130
S=C(NCc1ccco1)Nc1ccc(Cl)cn1	none
CCC(=O)N1CCC1(C)C(=O)Nc1ncc(C)s1 (stereo not given)	none (no result: MazF activator)
CCOC(=O)c1c(C)c(C(=O)NCCCN2CCCC2=O)c(C)n1CC	Bead autofluor 22714
Cc1cc([N+](=O)[O-])cc(/C=N\NC(=O)C2COc3ccccc3O2)c1O (stereo not given)	none
